Test results from PubChem BioAssay (NCATS).
Records with an inconclusive call do not appear. A number with no mark means an inactive call. The source made the active and inactive calls. Calls come from the whole dose curve; as a rule, active = well fitted inhibition curve with a large enough effect; inconclusive = small, poorly fitted or top-dose-only effect; inactive = flat fitted curve, though single readings scatter.

Test system: 7G8
Experiment: qHTS profiling for inhibitors of Plasmodium falciparum proliferation (AID 504749); note: nearly all actives have a fitted effect of over 60% in size;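 for activity, negative = inhibition: 0% = DMSO vehicle and full inhibition = artemisinin control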
Details: P. falciparum in erythrocytes, SYBR Green DNA, 72 h; series mostly up to 28.7 µM; activity, negative = inhibition: at the top concentration
Outline: (§1)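 Each compound contacts P. falciparum-infected red blood cells for 72 h at 37 C; lysis buffer (Tris, EDTA, saponin, Triton X, SYBR Green I) is added and fluorescence measured next morning; values normalized to controls.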
Potency is the fitted concentration of half-maximal effect.

| Structure (SMILES) | activity, negative = inhibition [%] | Potency |
| --- | --- | --- |
| OCCN1CC(O)C(O)C(O)C1CO (configuration not stated) | -2.04 | – |
| COc1cc2c(cc1O)CCN[C@@]21CS[C@H]2c3c(OC(C)=O)c(C)c4c(c3C(COC1=O)N1C2C2c3c(cc(C)c(OC)c3O)CC([C@@H]1O)N2C)OCO4 (some centres not stated) | – | 0.3 nM (active) |
| CC(CCC(=O)O)C1CCC2C3C(=O)C[C@@H]4CC(=O)CC[C@@]4(C)C3CC(=O)[C@]12C (some centres not stated) | -26.2 | – |
| C[n+]1c2cc(N)ccc2cc2ccc(N)cc21 | – | 63.1 nM (active) |
| O=C(OC[C@@H]1O[C@@](O)(COC(=O)c2cccnc2)[C@H](OC(=O)c2cccnc2)[C@H]1OC(=O)c1cccnc1)c1cccnc1 | -16.6 | – |
| O=[N+]([O-])O[C@H]1CO[C@H]2[C@@H]1OC[C@H]2O | 6.94 | – |
| COc1cccc(OC)c1C(=O)NC1C(=O)N2C1SC(C)(C)C2C(=O)O (configuration not stated) | -4.8 | – |
| NC[C@@H]1O[C@H](OC2[C@@H](CO)O[C@@H](OC3[C@H](O)[C@H](N)C[C@H](N)[C@H]3OC3O[C@H](CO)[C@@H](O)[C@H](O)[C@@H]3N)[C@H]2O)C(N)[C@H](O)[C@@H]1O (some centres not stated) | 1.67 | – |
| Cc1ccc(S(=O)(=O)NC(=O)NC(C)Cc2ccccc2)cc1 (configuration not stated) | -10.7 | – |
| OCCOC[C@H]1O[C@H](OCCO)[C@H](OCCO)[C@@H](OCCO)[C@@H]1OCCO (tested in a mixture with another compound) | -7.64 | – |
| C[S+](C)CC[C@H](N)C(=O)O | -0.337 | – |
| CC[C@@H]1/C=C(\C)C[C@H](C)C[C@H](OC)[C@H]2O[C@@](O)(C(=O)C(=O)N3CCCC[C@H]3C(=O)O[C@H](/C(C)=C/[C@@H]3CC[C@H](Cl)[C@H](OC)C3)[C@H](C)[C@@H](O)CC1=O)[C@H](C)C[C@@H]2OC | -1.35 | – |
| NC(=O)C1CC2(NC(=O)NC2=O)c2cc(F)ccc2O1 (configuration not stated) | -12.6 | – |
| CN1[C@@H]2CC[C@@H]1CC(OC(=O)[C@H](CO)c1ccccc1)C2 (some centres not stated) | -13.6 | – |
| CC[C@@]1(O)C[C@H](O[C@H]2C[C@@H](N(C)C)[C@@H](O[C@H]3C[C@@H](O)[C@@H](O[C@H]4CCC(=O)[C@@H](C)O4)[C@@H](C)O3)[C@@H](C)O2)c2c(cc3c(c2O)C(=O)c2c(O)cccc2C3=O)[C@H]1C(=O)OC | – | 39.8 nM (active) |
| CCCCCCCCCCCC(=O)OCC(O)C1OCC(O)C1O (configuration not stated) | -10.3 | – |
| C/C1=C2/[N-]C(C(CC(N)=O)[C@@]2(C)CCC(=O)NCC(C)OP(=O)([O-])O[C@H]2[C@@H](O)[C@@H](n3cnc4cc(C)c(C)cc43)O[C@@H]2CO)[C@]2(C)N=C(/C(C)=C3N=C(/C=C4N=C1C(CCC(N)=O)C\4(C)C)[C@@H](CCC(N)=O)[C@]\3(C)CC(N)=O)[C@@H](CCC(N)=O)[C@]2(C)CC(N)=O.CC(=O)O.[Co] (some centres not stated) | -22.7 | – |
| CC1(C)OC[C@@H]2O[C@@]3(C(=O)O)OC(C)(C)O[C@@H]3[C@@H]2O1 | -3.49 | – |
| Cc1ccccc1N1C(=O)c2cc(N)ccc2N/C1=C\F | -28.9 | – |
| CCC(C(=O)O)C1OC(C(C)C(O)C(C)C(=O)C(CC)C2OC3(C=CC(O)C4(CCC(C)(C5CCC(O)(CC)C(C)O5)O4)O3)C(C)CC2C)C(C)CC1C (configuration not stated) | – | 79.4 nM (active) |
| O=C1C(I)=CC(=C(c2cc(I)c(O)c(I)c2)c2ccccc2C(=O)O)C=C1I | -25 | – |
| NC(=O)NC(CCC(=O)O)C(=O)O (configuration not stated) | -1.66 | – |
| COC1CC2CCC(C)[C@](O)(O2)C(=O)C(=O)N2CCCCC2C(=O)OC(C(C)CC2CCC(O)C(OC)C2)CC(=O)C(C)/C=C(/C)C(O)C(OC)C(=O)C(C)CC(C)C=CC=C/C=C\1C (some centres not stated) | – | 1000 nM (active) |
| CC(=O)OCC(=O)[C@@]1(O)CCC2C3C[C@H](C)C4=CC(=O)C=CC4(C)C3C(O)CC21C (some centres not stated) | -26.5 | – |
| CN[C@H](C)CCC=C(C)C | – | 50.1 nM (active) |
| CC1(C)C2CC[C@]1(C)[C@@H](O)C2 | 6.31 | – |
| OCC1O[C@H](Oc2ccc(O)cc2)C(O)C(O)C1O (some centres not stated) | 41.3 | – |
| Nc1nc(F)nc2c1ncn2[C@@H]1O[C@H](CO)[C@@H](O)[C@H]1O | -1.46 | – |
| CC1OC(OC2CCC3(C)C(CCC4C3CC(O)C3(C)C(C5=CC(=O)OC5)CCC43O)C2)CC(O)C1OC1CC(O)C(OC2CC(O)C(OC3OC(CO)C(O)C(O)C3O)C(C)O2)C(C)O1 (configuration not stated) | -22.3 | – |
| CC1OC(OCC2OC(Oc3c(-c4ccc(OCCO)c(OCCO)c4)oc4cc(OCCO)cc(O)c4c3=O)C(O)C(O)C2O)[C@@H](O)C(O)C1O (some centres not stated) | -0.353 | – |

Test system: AA1029
Experiment: as above
Details: P. falciparum in erythrocytes, SYBR Green DNA, 72 h; series mostly up to 28.7 µM; activity, negative = inhibition: at the top concentration
Outline: as §1

| Structure (SMILES) | activity, negative = inhibition [%] | Potency |
| --- | --- | --- |
| CCCCCCCCCCCCCCCC(=O)OC[C@H](O)[C@H]1OC[C@@H](O)[C@@H]1O | -0.946 | – |
| CCCCC(=O)OCC(=O)[C@]1(O)Cc2c(O)c3c(c(O)c2[C@H](OC2CC(NC(=O)C(F)(F)F)C(O)C(C)O2)C1)C(=O)c1c(OC)cccc1C3=O (some centres not stated) | – | 2000 nM (active) |
